Compounds with a hit are over-represented: about 21% of the library has one in this group of screens.
Cycloheximide cs – counter-screen hit for Shiga toxin inhibitors, cycloheximide; AID 2314; cell reporter, cycloheximide protein synthesis inhibition counterscreen; 300,000 compounds, 12% hits; max response, %; in the data active = max response mostly above about 13%, no sharp cut-off; inactive = mostly below about 14%; note: read at 38.3 µM for the half of the compounds with a filed dose; 0% is about no effect
SARS PLpro yeast – SARS-CoV PLP inhibition in yeast | S. cerevisiae expressing SARS-CoV PLpro, growth rescue | Potency, µM (series often up to 32.9 µM), inactives show top-dose activity, positive = growth rescue, usual class: activators | 330,000 compounds, 0.19% hits; calls by dose curve; note: potency is the fitted concentration of half-maximal effect; 0% is about no effect; nearly all actives have a fitted effect of over 55% in size
Pf growth 48h – inhibits P. falciparum growth in the first generation, 48 h | Potency, µM (series often up to 28.7 µM), inactives show top-dose activity change, negative = inhibition, hits mostly inhibitors | AID 504832 | P. falciparum luciferase growth in erythrocytes, 48 h | 310,000 compounds, 5.9% hits; note: potency is the fitted concentration of half-maximal effect; % is set by controls: 0 for no effect and ±100 for the full control effect
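Read-out is firefly luciferase luminescence from an integrated reporter in P. falciparum, so falling signal marks reduced parasite growth. Infected erythrocytes were at 2% hematocrit and 0.1% parasitemia (final) in Albumax-supplemented RPMI 1640.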
Pf growth 96h – P. falciparum growth inhibition at 96 hour, primary screen for plastid delayed-death inhibitors | P. falciparum luciferase reporter growth, 96 h | Potency, µM (highest dose often 28.7 µM), for inactives: at the top dose activity change, negative = inhibition, hits mostly inhibitors | 320,000 compounds, 6.9% hits; note: potency is the fitted concentration of half-maximal effect; % is set by controls: 0 for no effect and ±100 for the full control effect
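96 h incubation, 37 C, 5% CO2, of luciferase-reporter P. falciparum-infected RBCs (2% hematocrit, 0.05% parasitemia final) with test compounds; endpoint luminescence.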
NS1 inh – influenza NS1 inhibition | Potency, µM (highest dose often 46.1 µM), inactives show at the top dose activity, positive = more growth | 270,000 compounds, 0.4% hits; calls by dose curve; note: potency is the fitted concentration of half-maximal effect; actives are rising curves; nearly all actives have a fitted effect of over 50% in size
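Recovery from NS1-induced slow growth read by OD600 in budding yeast switched to galactose assay medium (pH 6.0, -URA) at 1:100 dilution. Compound 23 nl per well; the matching strain lacking NS1 serves as control.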
Shiga toxin inh – inhibitors of Shiga toxin in Vero cells; Vero cells, Shiga toxin protein synthesis inhibition reporter; inhibition, % at 38.7 µM; 290,000 compounds, 9.2% hits; in the data active = inhibition mostly above about 28%, no sharp cut-off; inactive = mostly below about 43%; note: 0% is about no effect
The depositor's hits bear a star; ? = inconclusive; · = no result shown. Unless noted, calls come from the whole dose curve; as a rule, active = well fitted inhibition curve with a large enough effect; inconclusive = small, poorly fitted or top-dose-only effect, or another doubt; inactive = no such curve, though single readings can be large or run the other way.

SMILES	Cycloheximide cs	SARS PLpro yeast	Pf growth 48h	Pf growth 96h	NS1 inh	Shiga toxin inh
Cc1cc(/C(N)=N/OC(=O)Nc2ccc(Cl)cc2)no1	27*	2%	61%	0%	1%	55*
CCOC(=O)N1CCN(c2nc3ccccc3nc2C(C#N)C(=O)NCCc2ccccc2)CC1 (stereo not drawn)	-3	1%	7.4µM*	?	-44%	-7
COC(=O)c1ccc(CSc2nc3ccc(S(N)(=O)=O)cc3[nH]2)cc1	11	6%	22%	26%	7%	18
O=C(COC(=O)c1ccc(Br)c(S(=O)(=O)N2CCOCC2)c1)NCCc1ccccc1	·	-26%	·	·	·	·
O=S(=O)(Nc1nc2ccccc2nc1NCC1CCCO1)c1cc(Cl)ccc1Cl (stereo not drawn)	-2	-3%	-23%	-18%	4%	-4
CC(C)(C)c1ccc(-n2ncc3c2CCCC3NC(=O)CCCn2cncn2)cc1 (stereo not drawn)	11	-2%	6%	-3%	-17%	-6
Cn1c(-c2ccccc2)cnc1NCc1ccc(F)cc1	24*	1%	55%	6%	2%	39
CC(=O)Nc1ccc(C(=O)OCc2ccc(F)cc2)cc1	12	-5%	?	3%	-55%	35
COc1ccc(OCC(=O)O/N=C(\N)Cc2cccs2)cc1	22*	-5%	28%	-14%	-13%	64*
N=c1ccn(Cc2cccc(Cl)c2)cc1	1	5%	2.6µM*	?	1%	-9
CCOC(=O)N1CCN(c2c(NCc3ccc(F)cc3)c(=O)c2=O)CC1	1	0%	-8%	-2%	?	28
COc1cc(CNCc2cccnc2)ccc1OCc1ccccc1	36*	-2%	65%	67%	·	76*
CCOc1ccc(CC(=O)Nc2c(C(N)=O)oc3ccc(Br)cc23)cc1OCC	-2	7%	·	12µM*	-39%	-5
CCCN1C(=O)/C(=C\C=C2\N(CC)c3ccccc3C2(C)C)SC1=S	0	0%	5.2µM*	-4%	-2%	-5
CC(N)CCCC(C)(C)O (stereo not drawn)	·	·	-15%	3%	·	·
O=C(CN1CCCCCC1)NN(Cc1ccccc1)c1ccccc1	-1	1%	7%	2%	-1%	-13
COc1ccccc1C(=O)N(C)c1nnc(-c2ccccc2)s1	37*	2%	0%	?	-50%	66*
CNC(=S)N(CCc1c(C)[nH]c2ccccc12)Cc1cc(OC)c(OC)c(OC)c1	-5	7%	?	?	-12%	-24
COc1cc2c(cc1OC)-c1cc(Nc3ccccc3)nc(=O)n1CC2	-4	0%	?	?	-7%	1
COCCCn1c(SCC(=O)NC2CCCCC2)nnc1-c1ccncc1	-5	-5%	8%	8.3µM*	-10%	-15
O=C(/C=C/c1cc2ccccc2o1)c1ccccc1O	41*	0%	126%	114%	0%	78*
O=C(C1CCC(Cn2c(=S)[nH]c3ccccc3c2=O)CC1)N1CCN(c2ccccn2)CC1 (stereo not drawn)	-7	-4%	0%	12µM*	·	-5
Cc1ccc(CNC(=O)C2CCC(=O)N(CCc3ccc(Cl)cc3)C2)cc1 (stereo not drawn)	46*	3%	-12%	9.3µM*	-12%	85*
CCCNC(=S)Nc1ccc(Cl)cc1Cl	1	?	23%	68%	4%	41*
COc1ccc(CNC(=O)COC(=O)c2ccc3c(c2)OCCO3)cc1	-1	6%	·	6%	-7%	-9
SMILES	Cycloheximide cs	SARS PLpro yeast	Pf growth 48h	Pf growth 96h	NS1 inh	Shiga toxin inh
COc1ccc(C2=NO[C@@](CC(=O)O)(C(=O)Nc3ccc4c(c3)OCCO4)C2)cc1	30*	3%	-2%	25%	0%	62*
CC(C)(C)OC(=O)CNC(=O)c1[nH]cnc1C(=O)NCCCCCNC(=O)OC(C)(C)C	0	3%	-26%	-11%	-5%	1
Cc1ccccc1NC1=NC(=S)N(c2ccccc2)C12CCCCC2	-4	-13%	?	10µM*	4%	2
CCc1ccc(NC(=O)C(=O)c2cn(CC(=O)N3CCCCC3)c3ccccc23)cc1	-1	3%	-29%	?	-49%	14
Cc1cc(C)c2c(n1)SCC(=O)N2CC(=O)Nc1ccccc1Cl	-2	-1%	30%	-10%	-2%	-3
CCNc1nc(NCC)nc(N(C)/N=C/c2ccco2)n1	5	-1%	?	1.5µM*	-5%	-6
CCN(CC)c1ccc(NC(=O)C2=CCN(S(=O)(=O)c3ccc(F)cc3)CC2)c(C)c1	-5	-3%	-11%	-14%	-3%	-7
